Results: PubChem BioAssay (Tox21)
Records with an inconclusive call do not appear. Values without a mark were called inactive. Activity calls are given as the source filed them. The call rests on the fitted dose curve; in most records, active means well fitted inhibition curve with a large enough effect in the repeat runs; inconclusive means weak or mixed curves; inactive means no such curve, though single readings can be large or run the other way.

biological target: Cytochrome P450 2C19 (Homo sapiens) (UniProt P33261); assay: Cytochrome P450 Family 2 Subfamily C Member 19 (CYP2C19) small molecule antagonists: luciferase reporter qHTS assay (AID 1671197); conditions: P450-Glo CYP2C19 enzyme, luciferin luminescence, 1 h; series mostly up to 115 µM; activity change, negative = inhibition: at the top concentration; further: nearly all actives have a fitted effect of over 65% in size
Sequence (P33261 whole entry, looked up): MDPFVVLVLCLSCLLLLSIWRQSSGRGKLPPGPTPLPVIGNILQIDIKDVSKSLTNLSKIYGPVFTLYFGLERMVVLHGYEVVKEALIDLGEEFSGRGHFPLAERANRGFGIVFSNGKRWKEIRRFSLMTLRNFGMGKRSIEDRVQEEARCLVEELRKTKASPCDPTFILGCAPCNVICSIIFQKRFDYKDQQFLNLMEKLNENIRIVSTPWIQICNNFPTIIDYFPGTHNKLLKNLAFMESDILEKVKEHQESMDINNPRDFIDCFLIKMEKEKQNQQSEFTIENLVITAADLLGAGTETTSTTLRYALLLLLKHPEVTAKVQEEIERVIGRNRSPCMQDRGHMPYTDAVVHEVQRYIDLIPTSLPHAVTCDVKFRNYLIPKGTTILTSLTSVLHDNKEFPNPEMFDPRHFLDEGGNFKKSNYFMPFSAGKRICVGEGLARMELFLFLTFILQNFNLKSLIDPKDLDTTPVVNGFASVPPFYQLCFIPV
Method in brief: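 CYP2C19 P450-Glo, 1536-well qHTS. Cpd + enzyme/proluciferin substrate 10 min RT; + NADPH regen, 37C 1 h; stop with luciferin detection reagent, 20 min RT, luminescence (RLU). Pos ctrl ketoconazole.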
On the % scale 0 is the no-effect control and ±100 the full control effect; potency means the concentration at half of the fitted maximal effect.

| SMILES | activity change, negative = inhibition | Potency |
| --- | --- | --- |
| Cc1nnc(SCC2=C(C(=O)O)N3C(=O)[C@@H](NC(=O)Cn4cnnn4)[C@H]3SC2)s1 | 2.94% [at 52.9 µM] | – |
| Nc1cccc(S(=O)(=O)O)c1 | -21.9% | – |
| C[C@]12CCC(=O)C=C1CC[C@@H]1[C@@H]2CC[C@@]2(C)[C@H]1CC[C@]2(O)C(=O)CO | – | 8.71 µM (active) |
| CC/C=C\CCOC(=O)C(C)C | -17.7% | – |
| CCCOCCC | -5.48% | – |
| CC[C@H]1CC[C@H](NCc2cc3c(cc2OC)[C@H]2C[C@H]2C(=O)N3C)[C@H](c2ccccc2)N1 | 28.1% | – |
| CC1=C(CC(=O)O)c2cc(F)ccc2/C1=C\c1ccc(S(C)(=O)=O)cc1 | -3.76% [at 52.9 µM] | – |
| O=Cc1ccc(O)c(O)c1O | -23% [at 52.9 µM] | – |
| CC(C)(C)c1cccc(O)c1 | 32.9% | – |

biological target: Cytochrome P450 2C9 (Homo sapiens) (UniProt P11712); assay: Cytochrome P450 Family 2 Subfamily C Member 9 (CYP2C9) small molecule antagonists: luciferase reporter qHTS assay (AID 1671198); conditions: P450-Glo CYP2C9 enzyme assay, luciferin luminescence; series mostly up to 53 µM; activity change, negative = inhibition: at the top concentration; further: nearly all actives have a fitted effect of over 50% in size
Sequence (P11712 whole entry, looked up): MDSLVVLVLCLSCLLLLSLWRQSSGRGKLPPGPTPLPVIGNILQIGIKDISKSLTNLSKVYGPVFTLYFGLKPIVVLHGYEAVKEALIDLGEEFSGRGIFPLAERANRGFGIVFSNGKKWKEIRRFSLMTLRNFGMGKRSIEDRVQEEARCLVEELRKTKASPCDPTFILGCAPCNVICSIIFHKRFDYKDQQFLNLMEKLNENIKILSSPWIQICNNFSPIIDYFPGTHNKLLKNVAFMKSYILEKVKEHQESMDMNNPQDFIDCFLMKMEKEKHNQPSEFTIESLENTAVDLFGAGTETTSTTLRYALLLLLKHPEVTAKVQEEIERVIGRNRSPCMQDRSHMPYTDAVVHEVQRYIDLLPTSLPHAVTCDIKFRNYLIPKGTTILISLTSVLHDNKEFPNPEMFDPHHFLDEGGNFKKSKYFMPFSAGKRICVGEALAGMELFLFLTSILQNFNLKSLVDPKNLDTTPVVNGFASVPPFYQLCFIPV
Method in brief: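 P450-Glo proluciferin substrate with CYP2C9 enzyme; 10 min RT preincubation, then NADPH regeneration 1 h at 37C; luciferin detection reagent 20 min RT, luminescence in relative luminescence units.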

| SMILES | Potency | activity change, negative = inhibition |
| --- | --- | --- |
| CCCCC(=O)O[C@]1(C(=O)CO)[C@H](C)C[C@H]2[C@@H]3CCC4=CC(=O)C=C[C@]4(C)[C@@]3(F)[C@@H](O)C[C@@]21C | 17.4 µM (active) | – |
| CCCCNCCCC | – | -13.4% [at 115 µM] |
| FC(F)(F)c1ccccc1 | – | -0.199% [at 115 µM] |
| CCC(=O)O[C@]1(C(=O)SCF)[C@H](C)C[C@H]2[C@@H]3C[C@H](F)C4=CC(=O)C=C[C@]4(C)[C@@]3(F)[C@@H](O)C[C@@]21C | 4.9 µM (active) | – |
| O=C1C=CC(=O)O1 | – | -6.09% [at 115 µM] |
| CCCCCCCCCC#N | – | 0.508% [at 115 µM] |
| CCOc1ccccc1N | 31.5 µM (active) | – |
| C=CCc1cc(OC)c(O)c(C(=O)NCCO)c1 | – | -4.65% |
| CCCS(=O)c1ccc2nc(NC(=O)OC)[nH]c2c1 (stereo not given) | – | -7.35% |
| O=C1CCCCC1C1CCCCC1 (stereo not given) | – | -10.2% [at 115 µM] |
| COc1ccc(Nc2ccc(OC)cc2)cc1 | 16.2 µM (active) | – |
